Test results from PubChem BioAssay (NCI).
Compounds without any hit were thinned out: in the full panel of roughly 83,000, 20% have a hit.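 Percent growth is the endpoint: 0 to 100 indicates growth inhibition (40 means 60% inhibition), 0 means no net growth, and negative values indicate cell death.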 The source made the active and inactive calls. How the source made its calls: active means growth percent below 10; inactive means the rest.

Key:
Assay in all cases: NCI-60 one-dose screen, 48 h (100 = growth as untreated, 0 = no growth, -100 = all killed)
Conditions in all cases: 10 µM unless noted
[1] = system: DU-145 prostate
[2] = system: K-562 leukemia
[3] = system: MALME-3M melanoma
[4] = system: MDA-MB-231 breast
[5] = system: RXF 393 renal
[6] = system: SF-268 CNS
[7] = system: SF-295 CNS
[8] = system: SF-539 CNS
[9] = system: UACC-257 melanoma
[10] = system: M14 melanoma
[11] = system: HCT-15 colon
[12] = system: HT29 colon
[13] = system: SNB-75 CNS
[14] = system: SNB-19 CNS
[15] = system: U251 CNS
[16] = system: PC-3 prostate
[17] = system: SK-MEL-5 melanoma
[18] = system: UACC-62 melanoma
[19] = system: LOX IMVI melanoma
[20] = system: SK-MEL-28 melanoma

Measured: growth

Cc1ccc(N(CC2=NCCN2)c2cccc(O)c2)cc1
inactive: [1] 112% | [2] 86.3% | [3] 90.4% | [4] 113% | [5] 98.5% | [6] 107% | [7] 83.3% | [8] 106% | [9] 103% | [10] 103% | [11] 102% | [12] 107% | [13] 84.9% | [14] 103% | [15] 88.8% | [16] 92.1% | [17] 99.2% | [18] 105% | [19] 95% | [20] 108%

COc1cc(CN(c2ccc(Cl)cc2)C2OC(=O)c3ccccc32)cc(OC)c1OC (stereo not given)
inactive: [1] 83.7% | [2] 15.8% | [3] 64.3% | [4] 67.1% | [5] 82.7% | [6] 67.8% | [7] 71.5% | [8] 60.2% | [9] 74.7% | [10] 34.8% | [11] 38.2% | [12] 17.9% | [13] 68.6% | [14] 74.1% | [15] 36% | [16] 62.6% | [17] 73% | [18] 45.6% | [19] 44.9% | [20] 67.3%

Cc1cccc(NCS(=O)(=O)O)c1
inactive: [1] 112% | [2] 107% | [3] 102% | [4] 111% | [5] 109% | [6] 109% | [7] 106% | [8] 95.7% | [9] 83.2% | [10] 106% | [11] 101% | [12] 101% | [13] 106% | [14] 101% | [15] 87.8% | [16] 93% | [17] 99.7% | [18] 113% | [19] 95.2% | [20] 113%

CCC1S/C(=N\N=C(/C)c2cccs2)N(c2ccccc2)C1=O (stereo not given)
inactive: [1] 123% | [2] 110% | [3] 181% | [4] 97.7% | [5] 97.3% | [6] 89.3% | [7] 123% | [8] 124% | [9] 97.5% | [10] 141% | [11] 99% | [12] 91% | [13] 110% | [14] 114% | [15] 105% | [16] 98.4% | [17] 84.4% | [18] 117% | [19] 105% | [20] 118%

COC(=O)/C=C/C(=O)c1cc(C)cc(C)c1O
inactive: [1] 103% | [2] 103% | [3] 95.7% | [4] 114% | [5] 116% | [6] 95.9% | [7] 93.5% | [8] 99.5% | [9] 99.8% | [10] 102% | [11] 100% | [12] 99.7% | [13] 103% | [14] 108% | [15] 108% | [16] 102% | [17] 104% | [18] 106% | [19] 98.1% | [20] 102%

Nc1ncnc2c1c(-c1ccc(Oc3ccccc3)cc1)nn2C[C@H]1SSC[C@@H]1O
inactive: [1] 48% | [4] 61.4% | [5] 28.7% | [6] 43.4% | [7] 48.4% | [8] 38% | [11] 65.7% | [13] 37.3% | [14] 66.5% | [15] 45.9% | [16] 64% | [19] 11.9%
active: [2] 5.41% | [3] -48.4% | [9] 9.88% | [10] -90% | [12] 5.36% | [17] -73.9% | [18] -66.7% | [20] -29.4%

O=C(CSc1nnc(-c2cc3c([nH]c4ccccc43)c(-c3cccc(O)c3)n2)n1-c1ccccc1)c1ccccc1
active: [5] -11.4%
inactive: [1] 47.8% | [2] 21.8% | [3] 55.4% | [4] 78% | [6] 63.1% | [7] 16.8% | [8] 33.1% | [9] 93.3% | [10] 30% | [11] 46.3% | [12] 64.9% | [13] 45.8% | [14] 84.2% | [15] 32.9% | [16] 40.2% | [17] 33.2% | [18] 69.8% | [19] 11.2% | [20] 71.5%

CCCCOc1nc2ccc(Cl)cc2cc1/C=C/C(=O)/C=C/c1ccc(OC)cc1
inactive: [1] 93.8% | [2] 87% | [3] 100% | [4] 106% | [5] 119% | [6] 95.4% | [7] 113% | [8] 104% | [9] 89.7% | [10] 66.3% | [11] 91.5% | [12] 71.6% | [13] 97.9% | [14] 105% | [15] 80.5% | [16] 88.9% | [17] 93.9% | [18] 78.9% | [19] 71.5% | [20] 107%

COc1ccc(-c2nnc(SCC(=O)Nc3ccc(C(=O)/C=C/c4ccc(OC)c(OC)c4)cc3)o2)cc1
inactive: [1] 93.7% | [2] 61.7% | [3] 100% | [4] 96.6% | [5] 104% | [6] 98.2% | [7] 96.5% | [8] 96% | [9] 73.7% | [10] 105% | [11] 74.8% | [12] 87.1% | [13] 87.5% | [14] 89.6% | [15] 66.9% | [16] 79.8% | [17] 75.9% | [18] 82.9% | [19] 77.1% | [20] 99.5%

CCOC(=O)C1CSC(C)(C(=O)OCC)N1 (stereo not given)
inactive: [1] 108% | [2] 103% | [3] 98.4% | [4] 107% | [5] 115% | [6] 106% | [7] 106% | [8] 104% | [9] 111% | [10] 98.7% | [11] 101% | [12] 87.9% | [13] 100% | [14] 107% | [15] 106% | [16] 95.1% | [17] 101% | [18] 105% | [19] 98.2% | [20] 107%

C=CC(=O)Nc1cccc(Nc2nc(Nc3ccc(OCCOC(F)F)cc3)ncc2F)c1
inactive: [1] 34.7% | [2] 19.9% | [3] 46.3% | [4] 66.3% | [6] 40.5% | [7] 52.5% | [8] 31.4% | [9] 52.7% | [10] 29% | [11] 22.4% | [12] 33.8% | [14] 55.7% | [15] 30.1% | [16] 40.7% | [17] 79.6% | [18] 24.1% | [19] 18% | [20] 68%
active: [5] 9.55% | [13] 4.93%

COc1ccc(-c2nn(-c3ccc(NC(=O)Nc4ccc(Cl)c(Cl)c4)cc3)cc2-c2ccncc2)cc1Cl
inactive: [1] 28.6% | [2] 11.6% | [3] 16% | [6] 31.1% | [8] 15.7% | [9] 11.9% | [13] 46.8% | [14] 34.4% | [16] 11.3% | [20] 28.4%
active: [4] 0.693% | [5] -55.7% | [7] 1.08% | [10] 6.66% | [11] 7.56% | [12] 6.65% | [15] 0.654% | [17] -27.5% | [18] 9.56% | [19] -0.494%

Nn1c(CN2CCN(c3cc4c(cc3F)c(=O)c(C(=O)O)cn4C3CC3)CC2)n[nH]c1=S
inactive: [1] 107% | [2] 101% | [3] 94.6% | [4] 107% | [5] 109% | [6] 95.9% | [7] 102% | [8] 99.3% | [9] 111% | [10] 105% | [11] 106% | [12] 97.8% | [13] 86.4% | [14] 99.6% | [15] 112% | [16] 105% | [17] 97.5% | [18] 93.9% | [19] 103% | [20] 109%

Nc1nccc(=S)[nH]1
inactive: [1] 112% | [2] 97.8% | [3] 112% | [4] 112% | [5] 92.5% | [6] 98.6% | [7] 103% | [8] 107% | [9] 75.7% | [10] 106% | [11] 98.7% | [12] 75.3% | [13] 94% | [14] 104% | [15] 102% | [16] 102% | [17] 111% | [18] 90% | [19] 100% | [20] 106%

CC(C)CNCC(O)COc1ccc(C(C)(C)c2ccc(OCC(O)CNCC(C)C)cc2)cc1 (stereo not given)
inactive: [1] 44.7% | [5] 41.8% | [6] 55.3% | [7] 32.4% | [11] 20.1% | [13] 63.9% | [14] 51.7% | [16] 47.4%
active: [2] -60% | [3] -63.1% | [4] -14.4% | [8] -41.1% | [9] -37.4% | [10] -57.5% | [12] -8.67% | [15] -5.63% | [17] -95% | [18] -65.2% | [19] -79.9% | [20] -60.5%

COc1ccc(-c2nn(-c3ccc(NC(=O)Nc4ccc(Cl)c(C(F)(F)F)c4)cc3)cc2-c2ccncc2)cc1Cl
inactive: [1] 20.5% | [2] 10.3% | [6] 19% | [13] 32.8% | [14] 30.1% | [20] 12.2%
active: [3] 2.95% | [4] -52.1% | [5] -68.3% | [7] -25.9% | [8] -1.2% | [9] -5.92% | [10] -4.4% | [11] 4.89% | [12] 1.91% | [15] -7.17% | [16] 4.33% | [17] -86.8% | [18] 0.79% | [19] 2.18%
